For 24 compounds, Potency and activity change results are on record in PubChem BioAssay (Tox21).

Values joined by “and” are separate entries in the source; they are usually repeats but may differ in a detail not shown here. Equal entries are not always repeated. Records with an inconclusive call do not appear. Some structures have more than one record in an assay (separate samples or runs), and their calls can disagree. Active and inactive are the calls of the source. Unless noted, calls come from the whole dose curve; as a rule, active = well fitted curve in the direction sought with a large enough effect in the repeat runs; inconclusive = weak or mixed curves; inactive = no such curve, though single readings can be large; an effect the other way counts as inactive or inconclusive.

A short description of assay [1]: qHTS assay to identify small molecule antagonists of the glucocorticoid receptor (GR) signaling pathway - cell viability counter screen (AID 720693). Note: nearly all actives have a fitted effect of over 55% in size. A general note: In qHTS, concentration-response curves come from the screen itself.
A short description of assay [2]: qHTS assay for identifying genotoxic compounds that show differential cytotoxicity against isogenic chicken DT40 cell lines with known DNA damage response pathways - wild type cell line (AID 743012). Note: nearly all actives have a fitted effect of over 60% in size. Note: potency is the fitted concentration of half-maximal effect. A digest of the protocol: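 Viability by ATP luminescence (CellTiter-Glo, 30 min RT) after 40 h compound treatment at 37 C/5% CO2, using 300 parental DNA repair-proficient DT40 cells per well.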

Assay [3] is described as follows: qHTS assay for identifying genotoxic compounds that show differential cytotoxicity against isogenic chicken DT40 cell lines with known DNA damage response pathways - Rev3 mutant cell line (AID 743014). Note: nearly all actives have a fitted effect of over 55% in size. Note: potency is the fitted concentration of half-maximal effect.
A short description of assay [4]: qHTS assay for identifying genotoxic compounds that show differential cytotoxicity against isogenic chicken DT40 cell lines with known DNA damage response pathways - Rad54/Ku70 mutant cell line (AID 743015). Note: nearly all actives have a fitted effect of over 60% in size. Note: potency is the fitted concentration of half-maximal effect.
Assay [5] is described as follows: qHTS assay to identify small molecule antagonists of the androgen receptor (AR) signaling pathway - cell viability counter screen (AID 743033; note: nearly all actives have a fitted effect of over 45% in size; note: potency is the fitted concentration of half-maximal effect).
Assay [6] deals with Androgen receptor (Homo sapiens) (UniProt P10275). The assay is described as follows: qHTS assay to identify small molecule antagonists of the androgen receptor (AR) signaling pathway (AID 743035; active = well fitted inhibition curve with a large enough effect in the signal ratio in the repeat runs, not every such curve was filed as active; the % refers to the signal ratio). Put shortly: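 Antagonist mode: AR-bla HEK293 cells co-treated with test compounds and agonist R1881 for 16 h at 37C, 5% CO2. Beta-lactamase activity read as FRET fluorescence after 2 h room-temperature substrate loading.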

Assay [7] shares this target. In words: qHTS assay to identify small molecule agonists of the androgen receptor (AR) signaling pathway (AID 743036; active = well fitted activation curve with a large enough effect in the signal ratio in the repeat runs, with a control signal flat, not every such curve was filed as active; the % refers to the signal ratio; note: potency is the fitted concentration of half-maximal effect). Put shortly:
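Quantitative HTS of the Tox21 10K library in HEK293 cells bearing a stably integrated UAS-controlled beta-lactamase reporter. Compound exposure lasted 16 h at 37C. Reporter activity was detected by FRET substrate fluorescence after 2 h at room temperature.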

The target is the same in assay [8]. In words: qHTS assay to identify small molecule agonists of the androgen receptor (AR) signaling pathway using the MDA cell line (AID 743040; note: nearly all actives have a fitted effect of over 20% in size). As to conditions: MDA-kb2 AR-luc cells, MMTV luciferase, 16 h, stronger effect = higher value. Put shortly:
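Luciferase read-out, ONE-Glo, 30 min RT. Cells: MDA-kb2 AR-luc, MMTV promoter with AR and GR response elements. Compound exposure 16 h, 37C, 0% CO2, after 5 h pre-incubation. qHTS agonist mode.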

Assay [9] can be described thus: qHTS assay to identify small molecule antagonists of the androgen receptor (AR) signaling pathway using the MDA cell line - cell viability counter screen (AID 743041; note: nearly all actives have a fitted effect of over 45% in size). Put shortly: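 Cytotoxicity counter screen: MDA-kb2 AR-luc cells, compound + R1881, 16 h, 37C, 0% CO2; CellTiter-Fluor added at 15.5 h, fluorescence read after 30 min.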
Assay [10] has as its target Androgen receptor (Homo sapiens) (UniProt P10275). In words: qHTS assay to identify small molecule antagonists of the androgen receptor (AR) signaling pathway using the MDA cell line (AID 743042; note: nearly all actives have a fitted effect of over 55% in size). A digest of the protocol:
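MDA-kb2 breast carcinoma cells carrying MMTV-luciferase (AR/GR responsive) were co-treated with compounds and the agonist R1881 for 16 h at 37C. Inhibition read as ONE-Glo luminescence; CellTiter-Fluor fluorescence measured in parallel for cytotoxicity.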
% is set by controls: 0 for no effect and ±100 for the full control effect.

Androgen receptor (Homo sapiens), sequence (P10275 whole entry, looked up): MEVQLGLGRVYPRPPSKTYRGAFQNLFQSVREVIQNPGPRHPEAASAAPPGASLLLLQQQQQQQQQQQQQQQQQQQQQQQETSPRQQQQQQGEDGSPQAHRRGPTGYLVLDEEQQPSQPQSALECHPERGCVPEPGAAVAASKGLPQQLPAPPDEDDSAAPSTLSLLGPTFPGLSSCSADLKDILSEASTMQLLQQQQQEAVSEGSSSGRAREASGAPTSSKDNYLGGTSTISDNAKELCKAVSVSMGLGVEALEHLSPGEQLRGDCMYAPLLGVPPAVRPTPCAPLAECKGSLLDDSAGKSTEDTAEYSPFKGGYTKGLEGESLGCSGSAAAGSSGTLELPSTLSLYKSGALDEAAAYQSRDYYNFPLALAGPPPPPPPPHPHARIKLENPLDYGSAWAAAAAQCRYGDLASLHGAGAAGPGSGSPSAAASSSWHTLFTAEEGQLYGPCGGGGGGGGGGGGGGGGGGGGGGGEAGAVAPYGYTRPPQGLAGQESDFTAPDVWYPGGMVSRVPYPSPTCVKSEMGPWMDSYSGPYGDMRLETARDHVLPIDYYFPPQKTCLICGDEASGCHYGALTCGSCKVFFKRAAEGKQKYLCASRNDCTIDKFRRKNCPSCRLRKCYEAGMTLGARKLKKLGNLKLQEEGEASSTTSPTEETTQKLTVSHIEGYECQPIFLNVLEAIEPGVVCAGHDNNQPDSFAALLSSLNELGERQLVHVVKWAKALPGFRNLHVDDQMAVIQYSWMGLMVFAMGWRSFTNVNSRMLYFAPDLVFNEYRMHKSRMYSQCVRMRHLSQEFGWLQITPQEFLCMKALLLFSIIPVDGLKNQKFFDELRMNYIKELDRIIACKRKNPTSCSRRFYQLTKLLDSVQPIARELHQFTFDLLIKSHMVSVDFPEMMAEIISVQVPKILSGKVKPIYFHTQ

Turning to `Cc1ccc(C(C)C)cc1`, the Potency entry in assay [1], in assay [2], in [3], in [4], in assay [5] and in [6] was “inactive” throughout. Moreover, the Potency entry in assay [7], in assay [9] and in assay [10] was “inactive” each time. Further, the activity change in assay [8] (at 70.3 µM (top of the series)) was 1.12% (inactive); in assay [8] (at 95 µM (top of the series)), 0.115% (inactive).

As to `CC(=O)c1nccs1`, the Potency entry in assay [1], in assay [2], in [3], in assay [4], in assay [5] and in assay [9] was “inactive” each time.

Consider `COc1ccccc1[N+](=O)[O-]`, for which the Potency entry in assay [1], in [2], in [3], in assay [4], in assay [5] and in [9] was “inactive” each time.

`CS(=O)(=O)c1ccc(Cl)cc1`: the Potency result in assay [1], in assay [2], in assay [3], in assay [4], in assay [5] and in assay [9] was “inactive” in each case.

With `O=[N+]([O-])c1ccccc1C(F)(F)F`, the Potency result in assay [1], in [2], in assay [3], in [4], in assay [5] and in assay [6] was “inactive” in each case. Also, the Potency entry in assay [7], in assay [9] and in [10] was “inactive” each time. For the same compound, the activity change in assay [8] (at 70.3 µM (top of the series)) is 0.939% (inactive) and 0.0136% (inactive).

For the compound `CCc1cccc(CC)c1N`, the Potency entry in assay [1], in [2], in assay [3], in [4], in assay [5] and in assay [6] was “inactive” each time. For the same compound, the Potency entry in assay [7], in [9] and in assay [10] was “inactive” each time. Moreover, the activity change in assay [8] (at 70.3 µM (top of the series)) was 0.738% (inactive); in assay [8] (at 95 µM (top of the series)), 0.21% (inactive).

On to `CC(=O)OC(C)(C)C1CC=C(C)CC1` (centres undefined), for which the Potency entry in [1], in assay [2], in [3], in [5] and in assay [9] was “inactive” in each case. In addition, the Potency result in [4] is “inactive and 54.5 µM (active)”.

For `Nc1cccc(N)n1`, the Potency result in assay [1], in assay [2], in assay [3], in assay [4], in assay [5] and in assay [9] was “inactive” in each case.

On to `C=C1C[C@]23C[C@@]1(O)CC[C@H]2[C@@]12C=C[C@H](O)[C@@](C)(C(=O)O1)[C@H]2[C@@H]3C(=O)O`, for which the Potency result in assay [1], in assay [2], in [3], in [4], in assay [5] and in assay [9] was “inactive” throughout.

With `Nc1nc(N)c2nc(-c3ccccc3)c(N)nc2n1`, the Potency result in assay [1], in assay [9] and in [10] was “inactive” each time. For the same compound, the Potency is 11.9 µM (active) and 12.3 µM (active) and 4.86 µM (active) in [2]; 9.44 µM (active) and 3.9 µM (active) and 6.11 µM (active) in assay [3]; 26.6 µM (active) and 6.94 µM (active) and 21.7 µM (active) in assay [4]; 49.5 µM (active) in assay [5]; 21.3 µM (active) and 49.5 µM (active) and 49 µM (active) in assay [7]. In addition, in assay [8] (at 70.3 µM (top of the series)), the activity change is 18% (inactive).

For `O=[N+]([O-])c1cc(C(F)(F)F)ccc1Cl`, the Potency result in [1], in [2], in assay [3], in assay [4], in assay [5] and in assay [6] was “inactive” in each case. For the same compound, the Potency entry in assay [7] and in assay [10] was “inactive” throughout. In addition, the activity change in assay [8] (at 70.3 µM (top of the series)) is -0.292% (inactive); in [8] (at 95 µM (top of the series)) it was 5.79% (inactive).

Regarding `CC(=O)OCCC(C)C`, the Potency entry in [1], in [2], in assay [3], in assay [4], in assay [5] and in [9] was “inactive” each time.

`CCCOCC(C)O` (centres undefined): the Potency entry in [1], in [2], in assay [3], in [4], in [5] and in assay [6] was “inactive” throughout. For the same compound, the Potency result in assay [7], in assay [9] and in [10] was “inactive” in each case. For the same compound, in [8] (at 70.3 µM (top of the series)), the activity change is -0.141% (active) and -0.54% (inactive).

For the compound `CC1(C)C(=O)N(Cl)C(=O)N1Cl`, the Potency entry in assay [1], in assay [2], in assay [3], in assay [4], in assay [5] and in assay [9] was “inactive” each time.

For the compound `O=c1n(CCCN2CCN(c3cccc(Cl)c3)CC2)nc2ccccn12`, the Potency entry in assay [1], in assay [5] and in assay [9] was “inactive” throughout. Besides, the Potency result was “inactive and 54.5 µM (active)” in [2]; “inactive and 54.5 µM (active)” in [3]; “inactive and 43.3 µM (active)” in assay [4].

Consider `OCC(O)CS` (centres undefined), for which the Potency result in assay [1], in assay [2], in assay [3], in assay [4], in [5] and in assay [6] was “inactive” in each case. Also, the Potency entry in assay [7], in assay [9] and in assay [10] was “inactive” each time. For the same compound, the activity change in [8] (at 70.3 µM (top of the series)) is 0.512% (inactive).

`CCCCCCCCC(=O)O`: the Potency result in assay [1], in [2], in [3], in assay [4], in assay [5] and in [9] was “inactive” in each case.

Turning to `CC(C)(CO)CO`, the Potency entry in [1], in [2], in assay [3], in assay [4], in assay [5] and in assay [6] was “inactive” each time. The Potency entry in [7], in [9] and in assay [10] was “inactive” in each case. For the same compound, in assay [8] (at 70.3 µM (top of the series)), the activity change is 0.0392% (inactive) and -0.381% (inactive).

With `COC(=O)/C=C\C(=O)OC`, the Potency result in assay [1], in assay [2], in assay [3], in [4], in assay [5] and in assay [9] was “inactive” each time.

For the compound `CCCCC(CC)COC(=O)c1ccc(C(=O)OCC(CC)CCCC)cc1` (centres undefined), the Potency entry in [1], in [2], in assay [3], in assay [4], in assay [5] and in [6] was “inactive” each time. In addition, the Potency result in assay [7], in [9] and in assay [10] was “inactive” in each case. Moreover, in assay [8] (at 70.3 µM (top of the series)), the activity change was 2.15% (inactive) and 1.01% (inactive).

With `CC/C=C(\C(=O)N[C@@H]1C(=O)N2C(C(=O)OCOC(=O)C(C)(C)C)=C(COC(N)=O)CS[C@H]12)c1csc(N)n1`, the Potency entry in assay [1], in assay [2], in [3], in [4], in assay [5] and in assay [9] was “inactive” in each case.

On to `Cc1nnc(NS(=O)(=O)c2ccc(N)cc2)s1`, for which the Potency entry in assay [1], in assay [2], in assay [3], in assay [4], in assay [5] and in [6] was “inactive” in each case. The Potency result in [7], in assay [9] and in assay [10] was “inactive” throughout. Moreover, the activity change in assay [8] (at 70.3 µM (top of the series)) was 6.45% (inactive) and 3.21% (inactive).

Regarding `CC(CN1c2ccccc2Sc2ccccc21)N(C)C` (centres undefined), the Potency entry in assay [1] was “inactive”. Also, the Potency in assay [2] is 21.1 µM (active) and 55 µM (active) and 54.5 µM (active); in assay [3], 26.6 µM (active) and 27.6 µM (active) and 24.3 µM (active); in assay [4] it was 26.6 µM (active) and 30.9 µM (active) and 54.5 µM (active); in assay [5], “inactive and 44.1 µM (active)”.

For `OC[C@H]1O[C@@H](Oc2ccc(O)cc2)[C@H](O)[C@@H](O)[C@@H]1O`, the Potency entry in assay [1], in [2], in [4], in assay [5] and in [9] was “inactive” in each case. In assay [3], the Potency result is “inactive and 30.6 µM (active)”.
